# Results reported in PubChem BioAssay (NCATS).
# Inconclusive results are not listed. Where a call stands in place of a potency, no number is given. The source made the active and inactive calls. The call rests on the fitted dose curve; in most records, active means well fitted curve in the direction sought with a large enough effect; inconclusive means small, poorly fitted or top-dose-only effect, or another doubt; inactive means no such curve, though single readings can be large; an effect the other way counts as inactive or inconclusive.
# Tested on: not listed separately
# Assay: qHTS to identify inhibitors of the type 1 interferon - major histocompatibility complex class I in skeletal muscle: primary screen against the NCATS Pharmaceutical Collection (AID 1347407);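 further: luminescence of HiBiT knocked into endogenous HLA-B as interferon-induced MHC class I level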; further: potency means the concentration at half of the fitted maximal effect
# Details: human skeletal muscle cells, IFN-b-induced MHC-I HiBiT luminescence, 24 h; series mostly up to 45.9 µM
# Summary of the method: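 Cells were seeded with 4 ng/ml IFN-beta, incubated 1 h, then dosed with compounds over eight 1:5 steps up to 46 uM final. After 24 h at 37 C, HiBiT lytic reagent was added and luminescence read after 10 min lysis in the dark.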
row,Structure (SMILES),Potency
1,CC(C)=CC1C(C(=O)OCc2cccc(Oc3ccccc3)c2)C1(C)C (centres undefined),inactive
2,C[C@]12CC[C@H]3[C@@H](CCC4=CC(=O)CC[C@@H]43)[C@@H]1CC[C@@H]2OC(=O)CCc1ccccc1,inactive
3,CN1CCN(C(=O)O[C@H]2c3nccnc3C(=O)N2c2ccc(Cl)cn2)CC1,inactive
4,CC(C)(C)NCC(O)c1cc(Cl)c(N)c(Cl)c1 (centres undefined),inactive
5,C[C@H]1O[C@@H](O[C@H]2[C@@H](O)C[C@H](O[C@H]3[C@@H](O)C[C@H](O[C@H]4CC[C@@]5(C)[C@H](CC[C@@H]6[C@@H]5CC[C@]5(C)[C@@H](C7=CC(=O)OC7)CC[C@]65O)C4)O[C@@H]3C)O[C@@H]2C)C[C@H](O)[C@@H]1O,26.4 nM (active)
6,CN(C)CCc1ccc(O)cc1,inactive
7,Oc1ccc(Cl)cc1Cc1ccccc1,inactive
8,CC(=O)Nc1cc([As](=O)(O)O)ccc1O,inactive
9,CN(C)[C@@H]1C(=O)C(C(N)=O)=C(O)[C@@]2(O)C(=O)C3=C(O)c4c(O)cccc4[C@@](C)(O)[C@H]3C[C@@H]12,inactive
10,C#CCN(C)[C@H](C)Cc1ccccc1,inactive
11,CC(C)(C)CC(C)(C)c1ccc(O)cc1,inactive
12,O=[N+]([O-])c1cc([As](=O)(O)O)ccc1O,inactive
13,FC(F)(F)c1cccc(C2=CCN(CCc3ccc4ccccc4c3)CC2)c1,inactive
14,Cn1cc(C2=C(c3cn(C4CCN(Cc5ccccn5)CC4)c4ccccc34)C(=O)NC2=O)c2ccccc21,inactive

# Tested on: not listed separately
# Assay: qHTS for inhibitors of adenylyl cyclases using a fission yeast platform: a pilot screen against the NCATS LOPAC library (AID 1347410)
# Details: S. pombe CHP2027, fbp1-GFP fluorescence, 18 h; series mostly up to 57.5 µM
# Summary of the method: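 Growth medium went into the plates first, then compounds were pinned (final up to 57 µM), then CHP2027 yeast were added. Plates were incubated overnight (18 h) at 30C in the dark, and GFP was measured by laser scanning cytometry.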
row,Structure (SMILES),outcome
1,Fc1ccc(C(OCCN2CCN(CCCc3ccccc3)CC2)c2ccc(F)cc2)cc1,inactive
2,O=c1[nH]c2ccccc2n1C1CCN(CCCC(c2ccc(F)cc2)c2ccc(F)cc2)CC1,inactive
3,COC[C@H]1OC(=O)c2coc3c2[C@@]1(C)C1=C(C3=O)C2CCC(=O)[C@@]2(C)C[C@H]1OC(C)=O (some centres undefined),inactive

# Biological target: Protein phosphatase 1D (Homo sapiens) (UniProt O15297)
# Sequence (O15297 whole entry, looked up): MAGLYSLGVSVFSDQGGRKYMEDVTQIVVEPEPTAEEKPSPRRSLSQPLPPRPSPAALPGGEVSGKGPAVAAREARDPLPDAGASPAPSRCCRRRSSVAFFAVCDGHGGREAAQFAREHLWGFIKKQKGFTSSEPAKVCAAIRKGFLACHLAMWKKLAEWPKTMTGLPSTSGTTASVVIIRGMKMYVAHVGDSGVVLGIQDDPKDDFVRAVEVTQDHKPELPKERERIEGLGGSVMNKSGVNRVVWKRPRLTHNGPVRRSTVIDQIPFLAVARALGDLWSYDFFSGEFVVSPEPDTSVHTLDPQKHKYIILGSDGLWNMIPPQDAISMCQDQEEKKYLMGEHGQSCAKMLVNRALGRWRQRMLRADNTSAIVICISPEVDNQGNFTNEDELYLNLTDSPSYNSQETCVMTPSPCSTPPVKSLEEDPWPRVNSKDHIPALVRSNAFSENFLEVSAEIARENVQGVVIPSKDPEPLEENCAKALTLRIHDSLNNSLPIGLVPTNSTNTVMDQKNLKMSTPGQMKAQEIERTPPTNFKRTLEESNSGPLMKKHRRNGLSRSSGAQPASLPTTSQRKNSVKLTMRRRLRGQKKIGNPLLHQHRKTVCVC
# Assay: RapidFire Mass Spectrometry qHTS Assay for Modulators of WT P53-Induced Phosphatase 1 (WIP1) (AID 1347424);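 further: amount of dephosphorylated VEPPL-S-QETFS peptide product formed by WIP1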
# Details: WIP1 dephosphorylation of phosphopeptide, RapidFire MS; series mostly up to 63 µM
# Summary of the method: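 RapidFire mass spectrometry measured dephosphorylated peptide after 5 min room-temperature reaction of 2 uM VEPPL-pS-QETFS with 10 nM WIP1 (50 mM Tris-HCl pH 7.5, 30 mM MgCl2, 0.1 mM EGTA, BSA), following 1 hr compound preincubation; 1 uM isotope-labelled product standard.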
row,Structure (SMILES),Potency
1,Clc1ccc(COC(Cn2ccnc2)c2ccc(Cl)cc2Cl)cc1 (centres undefined),inactive
2,CC(C)=CC1C(C(=O)OCc2cccc(Oc3ccccc3)c2)C1(C)C (centres undefined),inactive
3,C[C@]12CC[C@H]3[C@@H](CCC4=CC(=O)CC[C@@H]43)[C@@H]1CC[C@@H]2OC(=O)CCc1ccccc1,inactive
4,CN1CCN(C(=O)O[C@H]2c3nccnc3C(=O)N2c2ccc(Cl)cn2)CC1,inactive
5,C=C(C)[C@H]1Cc2c(ccc3c2O[C@@H]2COc4cc(OC)c(OC)cc4[C@@H]2C3=O)O1,inactive
6,CC(C)(C)NCC(O)c1cc(Cl)c(N)c(Cl)c1 (centres undefined),inactive
7,C[C@H]1O[C@@H](O[C@H]2[C@@H](O)C[C@H](O[C@H]3[C@@H](O)C[C@H](O[C@H]4CC[C@@]5(C)[C@H](CC[C@@H]6[C@@H]5CC[C@]5(C)[C@@H](C7=CC(=O)OC7)CC[C@]65O)C4)O[C@@H]3C)O[C@@H]2C)C[C@H](O)[C@@H]1O,inactive
8,O=C1CC[C@@]2(O)[C@H]3Cc4ccc(O)c5c4[C@@]2(CCN3CC2CC2)[C@H]1O5,inactive
9,Oc1ccc(Cl)cc1Cc1ccccc1,inactive
10,Fc1ccc(C(OCCN2CCN(CCCc3ccccc3)CC2)c2ccc(F)cc2)cc1,inactive
11,C[C@]12C/C(=C/O)C(=O)C[C@@H]1CC[C@@H]1[C@@H]2CC[C@@]2(C)[C@H]1CC[C@]2(C)O,inactive
12,O=c1[nH]c2ccccc2n1C1CCN(CCCC(c2ccc(F)cc2)c2ccc(F)cc2)CC1,inactive
13,C#CCN(C)[C@H](C)Cc1ccccc1,inactive
14,CCC(=O)C(CC(C)N(C)C)(c1ccccc1)c1ccccc1 (centres undefined),inactive
15,CC(C)(C)CC(C)(C)c1ccc(O)cc1,inactive
16,O=[N+]([O-])c1cc([As](=O)(O)O)ccc1O,inactive
17,FC(F)(F)c1cccc(C2=CCN(CCc3ccc4ccccc4c3)CC2)c1,inactive
18,Cn1cc(C2=C(c3cn(C4CCN(Cc5ccccn5)CC4)c4ccccc34)C(=O)NC2=O)c2ccccc21,inactive

# Biological target: Protein phosphatase 1D (Homo sapiens) (UniProt O15297)
# Assay: Rhodamine-PBP qHTS Assay for Modulators of WT P53-Induced Phosphatase 1 (WIP1) (AID 1347425)
# Details: recombinant WIP1, Rhodamine-PBP phosphate fluorescence, real-time; series mostly up to 57.5 µM
# Summary of the method: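 Steps: enzyme with Rh-PBP sensor and compounds, room-temperature incubation of 1 hr, baseline read, addition of VEPPL-pS-QETFS (10 uM final), kinetic fluorescence reads at 525/598 nm. Activity equals final minus baseline signal.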
row,Structure (SMILES),outcome
1,Clc1ccc(COC(Cn2ccnc2)c2ccc(Cl)cc2Cl)cc1 (centres undefined),inactive
2,CC(C)=CC1C(C(=O)OCc2cccc(Oc3ccccc3)c2)C1(C)C (centres undefined),inactive
3,C[C@]12CC[C@H]3[C@@H](CCC4=CC(=O)CC[C@@H]43)[C@@H]1CC[C@@H]2OC(=O)CCc1ccccc1,inactive
4,CN1CCN(C(=O)O[C@H]2c3nccnc3C(=O)N2c2ccc(Cl)cn2)CC1,inactive
5,C=C(C)[C@H]1Cc2c(ccc3c2O[C@@H]2COc4cc(OC)c(OC)cc4[C@@H]2C3=O)O1,inactive
6,CC(C)(C)NCC(O)c1cc(Cl)c(N)c(Cl)c1 (centres undefined),inactive
7,C[C@H]1O[C@@H](O[C@H]2[C@@H](O)C[C@H](O[C@H]3[C@@H](O)C[C@H](O[C@H]4CC[C@@]5(C)[C@H](CC[C@@H]6[C@@H]5CC[C@]5(C)[C@@H](C7=CC(=O)OC7)CC[C@]65O)C4)O[C@@H]3C)O[C@@H]2C)C[C@H](O)[C@@H]1O,inactive
8,CN(C)CCc1ccc(O)cc1,inactive
9,O=C1CC[C@@]2(O)[C@H]3Cc4ccc(O)c5c4[C@@]2(CCN3CC2CC2)[C@H]1O5,inactive
10,Fc1ccc(C(OCCN2CCN(CCCc3ccccc3)CC2)c2ccc(F)cc2)cc1,inactive
11,CC(=O)Nc1cc([As](=O)(O)O)ccc1O,inactive
12,C[C@]12C/C(=C/O)C(=O)C[C@@H]1CC[C@@H]1[C@@H]2CC[C@@]2(C)[C@H]1CC[C@]2(C)O,inactive
13,O=c1[nH]c2ccccc2n1C1CCN(CCCC(c2ccc(F)cc2)c2ccc(F)cc2)CC1,inactive
14,C#CCN(C)[C@H](C)Cc1ccccc1,inactive
15,CCC(=O)C(CC(C)N(C)C)(c1ccccc1)c1ccccc1 (centres undefined),inactive
16,CC(C)(C)CC(C)(C)c1ccc(O)cc1,inactive
17,O=[N+]([O-])c1cc([As](=O)(O)O)ccc1O,inactive
18,FC(F)(F)c1cccc(C2=CCN(CCc3ccc4ccccc4c3)CC2)c1,inactive
19,Cn1cc(C2=C(c3cn(C4CCN(Cc5ccccn5)CC4)c4ccccc34)C(=O)NC2=O)c2ccccc21,inactive
